# According to publication doi:10.1101/2025.02.07.636106:
# Key:
# [1] = target: AP-1 complex subunit sigma-1A (UniProt P61966); test: cross-linking mass spectrometry
# [2] = target: AP-1 complex subunit mu-1 (UniProt Q9BXS5); test: co-fractionation; cross-linking mass spectrometry
# [3] = target: Elongation factor 1-alpha 1 (UniProt P68104); test: cross-linking mass spectrometry
# Histone deacetylase 2 = Histone deacetylase 2 (UniProt Q92769); test: cross-link between two proteins; cross-linking mass spectrometry
# Peregrin = Peregrin (UniProt P55201); test: as above
# Abl interactor 1 = Abl interactor 1 (UniProt Q8IZP0); test: co-fractionation; cross-linking mass spectrometry
# [4] = target: Dolichyl-diphosphooligosaccharide--protein glycosyltransferase subunit DAD1 (UniProt P61803); test: co-fractionation; cross-linking mass spectrometry
# [5] = target: 26S proteasome non-ATPase regulatory subunit 7 (UniProt P51665); test: cross-link between two proteins; cross-linking mass spectrometry
# [6] = target: 26S proteasome regulatory subunit 10B (UniProt P62333); test: as above
# [7] = target: Activity-dependent neuroprotector homeobox protein (UniProt Q9H2P0); test: as above
# [8] = target: B-cell receptor-associated protein 29 (UniProt Q9UHQ4); test: as above
# [9] = target: BTB/POZ domain-containing protein 7 (UniProt Q9P203); test: as above
# [10] = target: Cytochrome b-c1 complex subunit Rieske, mitochondrial (UniProt P47985); test: as above
# Elongin-A = Elongin-A (UniProt Q14241); test: as above
# [11] = target: Endoplasmic reticulum chaperone BiP (UniProt P11021); test: as above
substance,measurement,setting,value
"AP-1 complex subunit gamma-1, O43747",listed as a hit,[1],yes
same,listed as a hit,[2],yes
"Heat shock protein HSP 90-beta, P08238",listed as a hit,[3],yes
same,listed as a hit,Histone deacetylase 2,yes
same,listed as a hit,Peregrin,yes
"AP-1 complex subunit sigma-1A, P61966",listed as a hit,[2],yes
"Cytoplasmic FMR1-interacting protein 1, Q7L576",listed as a hit,Abl interactor 1,yes
"Dolichyl-diphosphooligosaccharide--protein glycosyltransferase subunit 1, P04843",listed as a hit,[4],yes
"Dolichyl-diphosphooligosaccharide--protein glycosyltransferase subunit 2, P04844",listed as a hit,[4],yes
"26S proteasome non-ATPase regulatory subunit 12, O00232",listed as a hit,[5],yes
"Proteasome subunit alpha type-3, P25788",listed as a hit,[6],yes
"ATP-dependent chromatin remodeler CHD4, Q14839",listed as a hit,[7],yes
"Leucine-rich repeat-containing protein 59, Q96AG4",listed as a hit,[8],yes
"Secretory carrier-associated membrane protein 3, O14828",listed as a hit,[9],yes
"Putative cytochrome b-c1 complex subunit Rieske-like protein 1, P0C7P4",listed as a hit,[10],yes
"ATP synthase peripheral stalk subunit OSCP, mitochondrial, P48047",listed as a hit,Elongin-A,yes
"DNA/RNA-binding protein KIN17, O60870",listed as a hit,[11],yes
